Source: PubChem
RAD54 branch = blocks human RAD54 Holliday junction branch migration. Q92698. FAM/BHQ fluorescence. inhibition, % at 10.4 µM. actives 0.14% (n = 360,000);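 active means mean normalized replicate activity at least 40 and at least half of replicates scoring 40 or more; inconclusive means only one of the two criteria met; inactive means mean below 40 and under half of replicates reaching 40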;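 further: inhibitors cause a drop in the FAM fluorescence signal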
dFosB act = enhances mouse delta FosB homodimer DNA binding. P13346. purified delta FosB, TAMRA-CDK5 oligo fluorescence polarization; percent of positive-control signal above neutral wells. activation, % at 25 µM. actives 0.99% (n = 340,000). AID 493131;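 active means mean activation above about 17%, with every replicate also reaching it, limit read from the data, passing the limit was not always enough; inconclusive means only one of the two conditions met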
Target sequence (P13346 whole entry, looked up): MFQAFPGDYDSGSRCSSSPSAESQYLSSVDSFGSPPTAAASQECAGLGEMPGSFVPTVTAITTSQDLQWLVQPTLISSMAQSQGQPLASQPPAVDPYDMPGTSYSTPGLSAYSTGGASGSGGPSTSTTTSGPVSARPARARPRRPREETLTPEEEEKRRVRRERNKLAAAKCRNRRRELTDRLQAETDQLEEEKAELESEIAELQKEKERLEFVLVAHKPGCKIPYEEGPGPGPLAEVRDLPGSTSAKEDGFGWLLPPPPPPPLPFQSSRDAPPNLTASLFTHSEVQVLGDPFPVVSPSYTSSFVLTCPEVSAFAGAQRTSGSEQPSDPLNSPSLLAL
MLL AF4-AF9 inh = MLL-AF4/AF9 protein interaction inhibition; P42568; AlphaScreen, biotin-AF4 peptide binding to FLAG-AF9; inhibition, % at 10 µM; actives 0.47% (n = 350,000);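 active means every replicate reaching a set inhibition limit, whatever the replicate mean, cut at about 25% in these data; inconclusive means mean inhibition reaches that limit but some replicates miss it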
GSIS activator = primary screen for activators of insulin secretion dependent on glucose, INS-1E cells, GLuc reporter luminescence | INS-1E GLuc reporter insulin secretion, 2-3 h | AID 743287 | actives 0.61% (n = 370,000) | activation, % at 16.6 µM;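 active means lowest replicate activation of at least 40%, so every replicate reaches that level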
RAD52 anneal inh = RAD52 (human) annealing inhibition | AID 651710 | inhibition, % at 18.7 µM | P43351 | recombinant RAD52 DNA annealing, FRET fluorescence | actives 0.46% (n = 360,000);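 active means every replicate showing at least 50% inhibition; inconclusive means mean inhibition at least 50% but not in every replicate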
DENV2 CPE rescue = inhibitors of DENV2 cytopathic effect; DENV2-infected cells, cytopathic effect rescue, plate reader; CPE inhibition, % at 9.99 µM; actives 1.7% (n = 350,000); AID 651640; in the data active means CPE inhibition above about 20%, passing the limit was not always enough; inconclusive means no clear call, values can overlap the other calls; tested in BHK-21 cells
Each line names hits and unclear results; the compound was inactive in the other large screens. The list is not random: actives were taken first. Their share in the collection is about 3.1%.

CCCCCCN1C[C@H](n2cc(COC(=O)c3ccccc3)nn2)[C@@H](O)C[C@@H]1c1ccc(C)cc1	GSIS activator 163 (no result: dFosB act, DENV2 CPE rescue)
CC(C)=NNC(=O)CN1C(=O)NC2NC(=O)NC21 (stereo unspecified)	DENV2 CPE rescue 33.7
Cc1nn(-c2ccccc2)c(N)c1N=Nc1ccc(Cl)cc1	none
C[C@@H]1CN([C@H](C)CO)C(=O)CCCn2nncc2CO[C@@H]1CN(C)C(=O)Nc1ccc(C(F)(F)F)cc1	none (no result: dFosB act)
Cc1noc(C)c1NC(=O)N(C)C[C@@H]1Oc2ccc(NC(=O)C3CCCCC3)cc2CC(=O)N([C@H](C)CO)C[C@H]1C	none (no result: dFosB act)
CNC[C@@H]1Oc2c(NC(=O)NC(C)C)cccc2C(=O)N(C)C[C@H]1C	none (no result: RAD54 branch, dFosB act, MLL AF4-AF9 inh, RAD52 anneal inh, DENV2 CPE rescue)
COc1ccc(S(=O)(=O)Nc2ccc3c(c2)C(=O)N([C@@H](C)CO)C[C@@H](C)[C@@H](CN(C)C(=O)CCCN(C)C)OCCCC[C@@H](C)O3)cc1	none (no result: dFosB act)
Cc1ccc(S(=O)(=O)Nc2ccc3c(c2)C(=O)N([C@H](C)CO)C[C@@H](C)[C@H](CN(C)S(C)(=O)=O)OCCCC[C@@H](C)O3)cc1	DENV2 CPE rescue 36 (no result: dFosB act)
O=C(C[C@@H]1C[C@H]2c3cc(NC(=O)NC4CCCC4)ccc3O[C@H]2[C@H](CO)O1)NCc1ccc(Cl)cc1	none (no result: dFosB act)
COc1cc2ccc(C(C)=O)cc2cc1OC	GSIS activator 48 (no result: dFosB act)
COC(=O)[C@@]12CCCCN1[C@H](c1ccc(-c3ccc(F)cc3)cc1)[C@H]1C(=O)N(C)C(=O)[C@H]12	DENV2 CPE rescue 39.0
Cc1nnc(C)c2c(C)n(C(c3ccccc3)c3ccccc3)c(C)c12	MLL AF4-AF9 inh 30
CCCNC(=O)N1[C@@H]2CNC[C@H]1C2c1ccc(-c2ccc(C)cc2)cc1 (stereo partly specified)	DENV2 CPE rescue 38 (no result: RAD54 branch, dFosB act, MLL AF4-AF9 inh, RAD52 anneal inh)
c1ccc(C[C@H]2CNCCN2CCCCC2CCCCC2)cc1	GSIS activator 57
O=C(c1cccc(F)c1)N1CC[C@@H]2[C@H]1c1cc(-c3ccccc3)ccc1N[C@@H]2CO	DENV2 CPE rescue 46 (no result: RAD54 branch, dFosB act)
CO[C@@H]1CN(C)C(=O)c2cc(NS(=O)(=O)c3cn(C)cn3)ccc2OC[C@H](C)N(C)C[C@H]1C	none (no result: RAD54 branch, dFosB act, MLL AF4-AF9 inh, RAD52 anneal inh, DENV2 CPE rescue)
CC(C)c1ccc(S(=O)(=O)N2CCN(C(=O)n3ccnc3)CC2)cc1	DENV2 CPE rescue 31
O=C(Nc1ccc(S(=O)(=O)NC2=NCCCCC2)cc1)c1ccc([N+](=O)[O-])s1	none
Cc1nc2c(c(N3CCOCC3)n1)OCC(=O)N2	GSIS activator 73 (no result: MLL AF4-AF9 inh, DENV2 CPE rescue)
CC(C)(C)OC(=O)CNC(=O)c1[nH]cnc1C(=O)N[C@@H](Cc1ccccc1)C(=O)OC(C)(C)C	DENV2 CPE rescue 54 (no result: GSIS activator)
O=C(N[C@H]1CC[C@H](CCn2cc(C3(O)CCCC3)nn2)O[C@H]1CO)c1ccccc1F	none (no result: dFosB act)
Cc1noc(C)c1NC(=O)Nc1cccc2c1O[C@H](CN(C)Cc1ccccc1)[C@H](C)CN([C@@H](C)CO)C2=O	none (no result: dFosB act)
CCCNC(=O)C[C@@H]1C[C@H]2c3cc(NC(=O)CN(C)C)ccc3O[C@H]2[C@@H](CO)O1	DENV2 CPE rescue 65 (no result: dFosB act, MLL AF4-AF9 inh, RAD52 anneal inh)
CCN(C[C@H]1N[C@H](CO)[C@@H]1c1ccccc1)C(=O)c1ccncc1	none (no result: dFosB act, DENV2 CPE rescue)
COc1ccccc1CNC(=O)COC(=O)c1cc(-c2ccco2)nc2ccccc12	none (no result: MLL AF4-AF9 inh, RAD52 anneal inh, DENV2 CPE rescue)
Cc1ccc(C)c(NC(=S)N2CCC(C(=O)c3ccc(F)cc3)CC2)c1	DENV2 CPE rescue 21 (no result: dFosB act)
CC(C)n1ncc2c(C(=O)Nc3ccc(S(C)(=O)=O)cc3)cc(C3CC3)nc21	none
Cc1ccccc1OCc1nnc(SCC(=O)Nc2ccc3c(c2)oc2ccccc23)n1C	GSIS activator 131 (no result: MLL AF4-AF9 inh, RAD52 anneal inh, DENV2 CPE rescue)
CNC(=S)N1CCC(C(=O)c2ccc(Cl)cc2)CC1	DENV2 CPE rescue 22 (no result: dFosB act)
CCN1CCN(CCCNC(=O)CCC(=O)N2CC(C)Oc3ccc(C)cc32)CC1 (stereo unspecified)	MLL AF4-AF9 inh 49 (no result: GSIS activator)
COCC(=O)N1CCCCN2[C@@H](CO)[C@@H](c3ccc(-c4ccc(C)cc4)cc3)[C@@H]2C1	DENV2 CPE rescue 66 (no result: dFosB act)
